This is a sample that favours compounds with a hit; in the whole collection about 0.57% have one here.
12-hLO inh: 12-hLO (ALOX12) enzyme inhibition; P18054; purified 12-hLO, xylenol orange hydroperoxide absorbance; Potency, µM (titrated, usually from 57.1 µM), for the others: top-dose activity change, negative = inhibition, actives largely listed as inhibitors; 150,000 tested, 0.12% active; AID 1452; note: potency is the fitted concentration of half-maximal effect; nearly all actives have a fitted effect of over 55% in size
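Hydroperoxide formation by human 12-lipoxygenase from 40 uM arachidonic acid was followed colorimetrically via ferric-xylenol orange complex, using the 573/405 nm absorbance ratio. Enzyme concentration was 150 nM, with 30 min reaction at room temperature.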
IMPase Li cell: membrane-permeable IMPase blocker, potentiated with lithium. CHO-M1 cells, IP1 TR-FRET (IP-One), carbachol + lithium. Potency, µM (highest dose often 59.4 µM), inactives show top-dose activity, negative = IMPase inhibition, actives largely listed as inhibitors. 210,000 tested, 0.35% active;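 note: IP1 builds up when IMPase is blocked and the TR-FRET signal falls; potency is the fitted concentration of half-maximal effect; plate controls were basal vehicle for no effect and high inhibitor control for full effect; nearly all actives have a fitted effect of over 50% in size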
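Concentration–response in CHO-M1 cells, lithium-potentiated; 30 min at 37C. IP1 detected by competitive TR-FRET after 10 min lysis at RT. Hill-fitted AC50.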
ALOX15B inhib: blocks human 15-lipoxygenase 2 activity; purified 15hLO-2, xylenol orange hydroperoxide absorbance; Potency, µM (series often up to 57.1 µM), inactives show at the top dose activity change, negative = inhibition, most hits filed as inhibitors; 110,000 tested, 0.56% active; note: potency is the fitted concentration of half-maximal effect; nearly all actives have a fitted effect of over 60% in size
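Screening format was qHTS against 50 nM purified 15hLO-2 in Hepes pH 7.5 with detergent. Activity follows hydroperoxide formation from 45 uM arachidonic acid, measured as 573:405 nm absorbance ratio of the ferric-xylenol orange complex.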
IMPase cell inh: membrane-permeable compound that blocks inositol monophosphatase; P97697; CHO-M1 cells, IP1 accumulation, HTRF TR-FRET ratio; inhibition (IP1 accumulation), % at 46.1 µM; 120,000 tested, under 10 active; AID 901; active = well fitted curve in the direction sought with a large enough effect in the signal ratio, not every such curve was filed as active; inconclusive = small, poorly fitted or top-dose-only effect, or a change in a side signal; inactive = no such curve, though single readings can be large or run the other way; the % refers to the signal ratio;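 note: cells stimulated with carbachol in lithium chloride buffer; plate controls were DMSO basal wells for no effect and reference inhibitor wells for full effect; higher means more IMPase inhibition seen as more IP1 and lower FRET ratio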
Target sequence (P97697 whole entry, looked up): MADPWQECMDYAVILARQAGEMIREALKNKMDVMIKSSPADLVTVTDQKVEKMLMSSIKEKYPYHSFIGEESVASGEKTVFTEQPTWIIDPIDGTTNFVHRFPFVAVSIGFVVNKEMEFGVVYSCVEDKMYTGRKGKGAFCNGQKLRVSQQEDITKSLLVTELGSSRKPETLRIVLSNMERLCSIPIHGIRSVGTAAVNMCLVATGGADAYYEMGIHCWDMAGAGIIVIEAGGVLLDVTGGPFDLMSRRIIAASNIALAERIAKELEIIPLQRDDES
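Seeded CHO-M1 cells were dosed with compound at up to 46 uM, stimulated with carbachol for 30 min, then lysed in IP-One detection reagents. Higher IP1 lowers the TR-FRET signal.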
* hit, by the source's call; ? = inconclusive; · = not tested or not shown; ! = a repeat was not active; [ ] = dose if it differs, or a comment. Unless noted, calls come from the whole dose curve; as a rule, active = well fitted curve in the direction sought with a large enough effect; inconclusive = small, poorly fitted or top-dose-only effect, or another doubt; inactive = no such curve, though single readings can be large; an effect the other way counts as inactive or inconclusive. Unless noted, % is set by controls: 0 for no effect and ±100 for the full control effect.

SMILES	12-hLO inh	IMPase Li cell	ALOX15B inhib	IMPase cell inh
CSC([N-]/N=C/c1cccc(C)n1)=[S]=[Cu].CS[C@H]([S-])[N-]/N=C/c1cccc(C)n1	?	·	3.2µM*	·
N#CC(C#N)=NNc1ccc(OC(F)(F)F)cc1	-5%	-2%	16µM*	·
COc1cc2c(cc1OC)[C@@]13CCN4C=C5CCO[C@H]6CC(=O)N2[C@@H]1C6[C@H]5C[C@H]43 (some centres undefined)	·	-2%	·	·
CC(C)(C)C(=O)c1cn(CC(=O)NCc2ccco2)c2ccccc12	·	6%	·	·
C/C=C(\C)C(=O)O[C@@H]1C(C)=C2[C@H]([C@@H]1OC(=O)CCCCCCC)[C@@](C)(OC(C)=O)C[C@@H](OC(=O)CCC)[C@@]1(O)[C@H]2OC(=O)[C@]1(C)O	-30%	·	14%	10
Nc1nc2c(ncn2[C@@H]2O[C@H](CO)[C@@H](O)[C@@H]2O)c(=[SH+])[nH]1.O=[N+]([O-])c1ccc(O)[c]([Hg])c1	·	23%	·	·
CC[C@@]1(O)C(=O)OCc2c1cc1n(c2=O)Cc2cc3cc(O)ccc3nc2-1	-15%	10µM*	-30%	·
O=C1NC(=O)[C@]2(Cc3ccccc3N3CCN(c4ccccc4)CC32)C(=O)N1Cc1ccccc1 (some centres undefined)	-18%	-3%[38.3 µM]	32µM*	-1
COC(=O)c1ccccc1N=Cc1c(O)[nH]c(=S)[nH]c1=O	·	11µM*	·	·
CCOc1ccc(-n2nc3c(=S)[nH]nc(C)c3c2C)cc1	3%	5µM*	·	·
CC[C@@]1(O)C(=O)OCc2c1cc1n(c2=O)Cc2cc3ccccc3nc2-1	4%	-21%	12%	?
CCn1cc(C(=O)O)c(=O)c2cc3c(cc21)OCO3	-5%	7.9µM*!	8%	1[20.6 µM]
Cc1ccc(-c2nc3ccc(C)cn3c2CC(=O)N(C)C)cc1	0%	3%	-5%	·
N#CC(C#N)=Cc1cc(O)c(O)c(O)c1	?	47%	?	36
C[CH2][Hg][S]c1ccccc1C(=O)O	?	14%	0.63µM*	·
Cc1cc2c(C(C)C)c(O)c(O)c(C=O)c2c(O)c1-c1c(C)cc2c(C(C)C)c(O)c(O)c(C=O)c2c1O	?	10%	3.5µM*	-2
NC(N)=Nc1ccc2[nH]c3c(c2c1)C[C@]1(O)[C@@H]2Cc4ccc(O)c5c4[C@]1(CCN2CC1CC1)[C@H]3O5	?	·	?	20
CCCCC[CH2][Hg][S]C1=C2N=CNC2NC(N)=N1 (centres undefined)	·	19%	·	·
CC[C@@]1(O)C(=O)OCc2c1cc1n(c2=O)Cc2cc3c(O)cccc3nc2-1	·	8.9µM*	·	·
Ic1c(C2=CCCCC2)[se]c2ccccc12	-2%[0.00818 µM]	0%	-2%[0.0915 µM]	·
O=C(O)c1cc[c]([Hg][Cl])cc1	?	7%	3.2µM*	1
O=S(=O)(NCCO)c1cc[c]([Sb])cc1	·	5%	·	·
CCCN(CCC)C(=O)Cc1c(-c2ccc(Cl)cc2)nc2c(Cl)cc(Cl)cn12	-4%	10µM*	-5%	1
CC(=O)[O][Hg][c]1ccccc1	?	34%	0.32µM*	·
N[C@H](Cc1ccc(N(CCCl)CCCl)cc1)C(=O)O	3%	·	10%	0
SMILES	12-hLO inh	IMPase Li cell	ALOX15B inhib	IMPase cell inh
O=C(O)c1ccccc1-c1c2cc(Br)c(=O)cc-2oc2[c]([Hg])c(O)c(Br)cc12	?	149%	4µM*	23[20.6 µM]
CC(=O)/C=C/c1ccccc1	-3%	4%	-17%	·
CC[C@H](CO)NC(=O)[C@@H]1C=C2c3cccc4c3c(cn4C)C[C@@H]2N(C)C1	-5%	·	-8%	0
O=C(NC1(C(F)(F)F)Oc2ccc(Cl)cc2O1)N1CCC2(CC1)OCCO2 (centres undefined)	?	20%[38.3 µM]	7.9µM*	3
C[C@]1(C(=O)O)[C@@H]2CC[C@@H](O2)[C@@]1(C)C(=O)O	-5%	·	11%	12
CC(C)c1cccc(O)c(=O)c1	?	11%	13µM*	·
O=S(=O)(NCCO)c1cc[c]([Sb](=[O])([OH])[OH])cc1	4%[11.4 µM]	·	5%[11.4 µM]	·
O=c1ccc2cc(OC3OC(CO)C(O)C(O)C3O)c(O)cc2o1 (centres undefined)	-2%	10µM*	?	?
COC(=O)[C@]1(C)CC[C@@]2(C)CC[C@@]3(C)C4=CCc5c(cc(O)c(O)c5C)[C@]4(C)CC[C@@]3(C)C2C1 (some centres undefined)	-1%	1%	1%	·
O=C1C=CC(=O)c2c(O)cccc21	-24%	1%	3.2µM*	·
O=C(O)[C@@H](O)[C@@H](O)[C@@H]1[O][Sb][O][C@@H]1CO	1%[11.4 µM]	·	9%[11.4 µM]	·
NC1=NC([S][Hg][c]2ccc(N)cc2)c2ncn([C@@H]3O[C@H](CO)[C@@H](O)[C@@H]3O)c2N1 (some centres undefined)	·	17%	·	·
O=C(c1cc2c(s1)CCCC2)N1CCC2(CC1)OCCO2	1%	17%[38.3 µM]	7.9µM*	-1
